Assay [1] concerns XIP peptide (Xip251-270) binding. The experiment in a line: small-molecule binders of XIP peptide, primary screen, biochemical, small-molecule microarray, fluorescence 635/667 nm, 0.1 µg/mL protein (AID 1182). The conditions noted are these: fluorescent protein binding, 635 nm, higher = more signal, called active from +8 up or from −8 down.
The subject of a further assay is XIP peptide (Xip251-270). The experiment in a line: small-molecule binders of XIP peptide, primary screen, biochemical, small-molecule microarray, fluorescence 635/667 nm, 0.5 µg/mL protein (AID 1183). The conditions noted are these: small-molecule microarray binding, fluorescence 635 nm; higher = more signal.
Assay [2] in a line: Plasmodium falciparum growth inhibition, primary screen, strain 3D7, DAPI fluorescence, 100 nL (AID 1184).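 Also: parasites grown inside human red blood cells in medium with human serum.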 The conditions noted are these: P. falciparum 3D7 growth, 3 d, higher = more signal.
For assay [3], the target named is Homeobox protein Hox-A13 (Mus musculus) (UniProt Q62424). The experiment in a line: inhibitors of HoxA13-DNA binding, primary screen, biochemical, fluorescence polarization, labeled oligonucleotide (AID 1185). The note with it: 15 min, higher = more signal, called active from +8 up or from −8 down. (In fluorescence polarisation assays a small probe gives low polarisation when free and higher when bound to something large.)
Homeobox protein Hox-A13 (Mus musculus), sequence (Q62424 whole entry, looked up): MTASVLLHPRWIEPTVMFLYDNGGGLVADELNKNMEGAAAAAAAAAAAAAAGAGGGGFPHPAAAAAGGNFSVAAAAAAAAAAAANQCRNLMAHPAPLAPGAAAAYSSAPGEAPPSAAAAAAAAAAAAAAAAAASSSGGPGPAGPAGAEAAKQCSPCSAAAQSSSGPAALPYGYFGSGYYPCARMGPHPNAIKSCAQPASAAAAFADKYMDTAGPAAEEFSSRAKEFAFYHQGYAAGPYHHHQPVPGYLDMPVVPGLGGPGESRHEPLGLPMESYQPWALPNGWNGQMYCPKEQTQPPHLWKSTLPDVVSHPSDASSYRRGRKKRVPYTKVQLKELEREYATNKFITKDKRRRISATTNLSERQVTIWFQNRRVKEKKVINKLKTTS

Assay [4] is described as follows: inhibitors of hydroxyurea-induced Chk1 phosphorylation, primary screen, imaging, HeLa, phospho-Chk1 antibody, percent positive cells (AID 1186). The conditions noted are these: hydroxyurea-induced phospho-Chk1 immunofluorescence imaging, higher = more signal.
Assay [5] in a line: inhibitors of hydroxyurea-induced Chk1 phosphorylation, primary screen, imaging, HeLa, phospho-Chk1 nuclear intensity (AID 1187). The note with it: hydroxyurea-induced phospho-Chk1 immunofluorescence imaging, higher = more signal.

Activity calls are given as the source filed them. Unless noted, no rule for the calls is given here.

The record followed here is PubChem BioAssay.

As for `CO[C@H]1O[C@H](CO)[C@@H](OC(=O)Nc2ccccc2-c2ccccc2)[C@H](OC(=O)Nc2ccccc2-c2ccccc2)[C@H]1OC(=O)Nc1ccccc1-c1ccccc1`, the composite z-score was 0.0163 (inactive) in assay [1] and 0.861 in the assay on XIP peptide (Xip251-270). Besides, the z-score in assay [2] was -1.06; in assay [3], -2.05 (inactive); in assay [4], -0.0075 (inactive); in assay [5] it was 0.618 (inactive).

Consider `CC1CC/C=C\[C@H]2OC34C=CCN(Cn5nnc6ccccc65)C(=O)[C@H]3N(CCCO)C(=O)[C@@H]4C2C(=O)O1` (stereo partly drawn), for which the composite z-score in assay [1] was 0.75 (inactive); in the assay on XIP peptide (Xip251-270), 0.13. Besides, the z-score is -0.0633 in assay [2], -5.65 (inactive) in assay [3], -0.86 (inactive) in assay [4] and -0.909 (inactive) in assay [5].

Take `O=C1C2C=CC(C(O)c3ccccn3)N(Nc3ccccc3F)C2C(=O)N1c1ccccc1` (stereo not drawn): the composite z-score is -0.035 (inactive) in assay [1] and 0.796 in the assay on XIP peptide (Xip251-270). Besides, the z-score in assay [2] was -0.0664; in assay [3], -2.54 (inactive); in assay [4] it was -0.0045 (inactive); in assay [5], -0.176 (inactive).

Take `C=CCOC(=O)[C@@H]1[C@H]2C(=O)O[C@H](c3ccccc3)[C@H](c3ccccc3)N2[C@H](c2ccc(OCCOC(=O)[C@H]3C[C@H]4C(=O)N[C@@H](Cc5ccccc5)C(=O)N4[C@H]3c3ccc(O)cc3)cc2)[C@@]12C(=O)Nc1ccc(I)cc12`: the composite z-score in assay [1] was 2.09 (inactive); in the assay on XIP peptide (Xip251-270), 0.81. The z-score in assay [2] is 0.265; in assay [3] it was 6.27 (inactive); in assay [4] it was -0.177 (inactive); in assay [5] it was -0.343 (inactive).

Take `COC(=O)[C@@]1(Cc2ccc(OC)cc2)[C@H]2c3cc(C(=O)N(C)C)n(Cc4ccc(OC)c(OC)c4)c3C[C@H]2CN1C(=O)c1ccccc1`: the composite z-score in assay [1] is 0.811 (inactive); in the assay on XIP peptide (Xip251-270), 0.696. The z-score was -1.47 in assay [2], -4.3 (inactive) in assay [3], -0.225 (inactive) in assay [4] and 0.305 (inactive) in assay [5].

Turning to `CCN(CC)c1ccc(N2CC=CC34O[C@@H]5/C=C\CCCOC(=O)C5[C@H]3C(=O)N(CCCO)[C@@H]4C2=O)cc1` (stereo partly drawn), the composite z-score in assay [1] is 0.828 (inactive); with XIP peptide (Xip251-270) it was 0.828. Besides, the z-score in assay [2] is 0.404; in assay [3], -6.09 (inactive); in assay [4], -0.343 (inactive); in assay [5], 0.121 (inactive).

For `[N-]=[N+]=NCc1ccccc1C[C@@]1(C(=O)NCc2ccccc2)N=C(c2ccc(OCCCO)cc2)O[C@@H]1c1ccccc1CN=[N+]=[N-]`, the composite z-score in assay [1] was 0.804 (inactive); in the assay on XIP peptide (Xip251-270), 0.735. In addition, the z-score was -2.59 in assay [2], 3.34 (inactive) in assay [3], -0.174 (inactive) in assay [4] and -0.332 (inactive) in assay [5].

As to `C=CC[C@@]1(C(=O)OC)N=C(c2ccc(OCCCO)cc2)O[C@@H]1c1ccccc1CN=[N+]=[N-]`, the composite z-score was 2.46 (inactive) in assay [1] and 0.611 in the assay with XIP peptide (Xip251-270). For the same compound, the z-score in assay [2] is -2.39; in assay [3] it was -3.73 (inactive); in assay [4] it was -1.07 (inactive); in assay [5], -1.45 (inactive).

On to `CC(C)C(=C=CC[C@H](O)c1ccccc1OCCO)CCO`, for which the figures for the composite z-score (in assay [1]; in the assay on XIP peptide (Xip251-270)) were -0.393 (inactive) and 0.81, respectively. The z-score in assay [2] was -0.305; in assay [3] it was -3.12 (inactive); in assay [4] it was -0.106 (inactive); in assay [5], 0.0237 (inactive).

Consider `COc1ccc([Si](C)(C)[C@H]2[C@H](CC(=O)N(CCO)Cc3ccccc3)O[C@@]3(C(=O)N(Cc4cccc(N5C(=O)c6cccc7cccc5c67)c4)c4ccccc43)[C@@H]2C)cc1`, for which the values for the composite z-score (in assay [1]; in the assay with XIP peptide (Xip251-270)) were 0.719 (inactive) and 0.6, respectively. The z-score in assay [2] is -2.72; in assay [3], -1.4 (inactive); in assay [4], -1.31 (inactive); in assay [5], -1.11 (inactive).

For the compound `CCOC(=O)C[C@H]1[C@H](OC(=O)c2ccccc2-c2ccccc2)[C@@H](NC(=O)c2ccc(-c3ccccc3)cc2)c2cc(OCCCO)ccc2N1C(=O)c1ccccc1`, the values for the composite z-score (in assay [1]; with XIP peptide (Xip251-270)) were 0.788 (inactive) and 0.79, respectively. Further, the z-score in assay [2] is -1.43; in assay [3] it was -1.95 (inactive); in assay [4], -0.189 (inactive); in assay [5], 0.151 (inactive).

Turning to `COc1ccccc1CN1C(=O)c2ccccc2[C@](Cc2ccccc2I)(C(=O)NCc2ccccc2)[C@@H]1c1ccc(CO)cc1`, the results for the composite z-score (in assay [1]; in the assay with XIP peptide (Xip251-270)) were -0.501 (inactive) and 0.801, respectively. The z-score in assay [2] is -0.818; in assay [3], -2.8 (inactive); in assay [4], 0.234 (inactive); in assay [5] it was 0.365 (inactive).

Regarding `Cc1ccc(N2C(=O)c3ccccc3[C@@H](C(=O)NCC(C)C)[C@@H]2c2ccc(CO)cc2)nc1`, the composite z-score in assay [1] was 0.184 (inactive); with XIP peptide (Xip251-270), 0.934. In addition, the z-score in assay [2] was 0.524; in assay [3], -0.985 (inactive); in assay [4], -0.275 (inactive); in assay [5] it was -0.387 (inactive).
